Screening results (PubChem)
Rows were chosen to be rich in hits. Some 17% of all compounds tested hit in one or more screens of this group.
HT1080-NT tox: kills 2HG-producing HT-1080-NT fibrosarcoma cells. HT-1080-NT fibrosarcoma viability, CellTiter-Glo ATP luminescence, 48 h. Potency, µM (highest dose often 46.1 µM), for the others: at the top dose activity, negative = less viability, most hits filed as cytotoxic. hit rate 1.6% among 360,000. AID 686970;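 note: NT is the 2HG producing partner of a matched IDH1 knockdown line; 0% = DMSO-treated cells and -100% = media-only wells without cells; nearly all actives have a fitted effect of over 55% in size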
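A 48-hour cytotoxicity screen used HT-1080-NT cells plated 2 hours before compound delivery. ATP-based CellTiter-Glo luminescence measured viability, normalized to DMSO and no-cell controls.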
HT1080 IDH1KD tx: HT-1080 IDH1 knockdown cell toxicity (counter line); HT-1080 IDH1 knockdown viability, ATP luminescence, 48 h; Potency, µM (highest dose often 46.1 µM), without a hit: at the top dose activity, negative = toxicity, most hits filed as cytotoxic; hit rate 2% among 360,000;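 note: 0% = DMSO wells and -100% = cell-free medium wells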
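Assay cells: HT-1080 with IDH1 knockdown, 750 per well, RPMI/5% FBS. Exposure: 48 h at 37 °C following 2 h pre-incubation. Read: CellTiter-Glo luminescence; fitted concentration-response, curve class assigned.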
TDP1 cell CPT: growth inhibition of DT40 Tdp1-/-;hTDP1 cells with camptothecin (screen for TDP1 inhibitors). chicken DT40 Tdp1-/-;hTDP1 cells + 20 nM CPT, ATP luminescence, 48 h. Potency, µM (top dose mostly 46.2 µM), inactives show at the highest dose activity change, negative = growth inhibition, hits mostly inhibitors. hit rate 12% among 420,000. AID 686979; note: % is set by controls: 0 for no effect and ±100 for the full control effect; nearly all actives have a fitted effect of over 55% in size
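Chicken DT40 Tdp1-/- cells stably complemented with human TDP1 were seeded at 400 cells/well in medium containing 20 nM camptothecin, exposed to pin-transferred compounds, and grown at 37 °C for at least 48 hr. Viability was read as ATP luminescence.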
TDP1 cell noCPT: qHTS for Inhibitors of human tyrosyl-DNA phosphodiesterase 1 (TDP1): qHTS in cells in absence of CPT | DT40 Tdp1-/- hTDP1 cells, no CPT, ATP luminescence, 48 h | Potency, µM (titrated, usually from 46.2 µM), for the others: at the highest dose activity change, negative = growth inhibition, actives largely listed as inhibitors | hit rate 15% among 420,000; note: % is set by controls: 0 for no effect and ±100 for the full control effect; nearly all actives have a fitted effect of over 55% in size
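Camptothecin absent (DMSO only). Human TDP1-complemented DT40 knockout cells, 400 cells/well, 37 °C for minimum 48 hr; ATP measured via CellTiter-Glo, 30 min dark incubation, luminescence.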
HepG2 tox-1: HepG2 cytotoxicity, counter-screen for TGF-b inhibitors; HepG2 CAGA-GFP viability, ATP luminescence, 18 h; Potency, µM (titrated, usually from 46.1 µM), for inactives: at the top dose activity change, negative = cytotoxicity, most hits filed as cytotoxic; hit rate 0.76% among 410,000; AID 588856
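HepG2 CAGA-GFP cells (1000/well, DMEM with 1% FBS) received compound, then TGF-beta at 500 pg/mL final, and were incubated 18 hours at 37 degrees C. Viability was read by CellTiter-Glo luminescence. Media-only wells were set as complete cell-killing and DMSO as no toxicity.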
TGFb SMAD3 inh: inhibitors of TGF-b signaling; HepG2 CAGA-GFP TGF-b/SMAD3 reporter, GFP fluorescence, 18 h; TGF-beta stimulated, 500 pg/mL final; Potency, µM (top dose mostly 46.1 µM), inactives show at the highest dose activity, negative = inhibition, usual class: inhibitors; hit rate 1.2% among 410,000; AID 588855; note: % is set by controls: 0 for no effect and ±100 for the full control effect; nearly all actives have a fitted effect of over 65% in size
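Per well, imaged GFP fluorescence of HEPG2 CAGA-GFP cells gives the signal; cells get compound, then TGF-beta (500 pg/mL final), 18 h at 37 degrees C; %Activity versus -TGF-beta and +DMSO controls.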
TGFb confirm: confirmation of TGF-b signaling inhibitors in HepG2 reporter cells | AID 720534 | hit rate 63% among 1,600 | Potency, µM (top dose mostly 46.1 µM), for inactives: at the highest dose activity, negative = inhibition, actives largely listed as inhibitors | shares compounds with TGFb SMAD3 inh | HepG2 CAGA-GFP TGF-b reporter, GFP fluorescence, 18 h; cells stimulated with TGF-beta, 500 pg/mL; note: % is set by controls: 0 for no effect and ±100 for the full control effect; nearly all actives have a fitted effect of over 65% in size
HepG2 tox-2: counter-screen for TGF-b inhibitors: cytotoxicity in HepG2 cells | hit rate 27% among 1,600 | AID 720535 | Potency, µM (series often up to 46.1 µM), for inactives: top-dose activity, negative = cytotoxicity, most hits filed as inhibitors | shares compounds with TGFb SMAD3 inh | HepG2 CAGA-GFP viability, ATP luminescence, 18 h; cells stimulated with TGF-beta, 500 pg/mL; note: % is set by controls: 0 for no effect and ±100 for the full control effect; nearly all actives have a fitted effect of over 70% in size
CCL64 TGFb inh: TGF-b inhibition, CCL64 orthogonal assay; shares compounds with TGFb SMAD3 inh; hit rate 41% among 1,600; Potency, µM (titrated, usually from 46.1 µM), inactives show top-dose activity, negative = inhibition, usual class: inhibitors; CCL64 CAGA-GFP reporter, TGF-b stimulated, GFP fluorescence, 18 h; note: nearly all actives have a fitted effect of over 65% in size
TGFb COP inh: TGF-b inhibition validated with COP promoter; shares compounds with TGFb SMAD3 inh; HepG2 COP-GFP TGF-b reporter, GFP fluorescence, 18 h; cells stimulated by added recombinant TGF-beta; Potency, µM (titrated, usually from 46.1 µM), inactives show at the top dose activity, negative = inhibition, most hits filed as inhibitors; hit rate 3% among 1,600; note: nearly all actives have a fitted effect of over 70% in size
Active calls of the source: *; ? = inconclusive; nt = not tested or not shown. Calls come from the whole dose curve; as a rule, active = well fitted curve in the direction sought with a large enough effect; inconclusive = small, poorly fitted or top-dose-only effect, or another doubt; inactive = no such curve, though single readings can be large; an effect the other way counts as inactive or inconclusive. Potency is the fitted concentration of half-maximal effect.

SMILES	HT1080-NT tox	HT1080 IDH1KD tx	TDP1 cell CPT	TDP1 cell noCPT	HepG2 tox-1	TGFb SMAD3 inh	TGFb confirm	HepG2 tox-2	CCL64 TGFb inh	TGFb COP inh
CCOc1ccc(CCN2C(=S)N([C@@H](Cc3ccc(O)cc3)CN3CCC[C@@H]3CN3C(=S)NC[C@@H]3CC(C)C)C[C@@H]2Cc2ccc(O)cc2)cc1	16µM*	21µM*	5.2µM*	3.7µM*	-40%	4.5µM*	8.2µM*	12µM*	5.2µM*	88%
CC1(C)Cc2c(cnn2-c2ccccc2)C(NC(=O)CCCN2CCCC2=O)C1 (stereo unspecified)	16%	27%	-3%	3%	2%	12%	nt	nt	nt	nt
O=C1CC(c2cccc(O)c2)Oc2ccccc21 (stereo unspecified)	1%	-5%	?	?	-15%	-28%	nt	nt	nt	nt
Cc1ncc(C[n+]2csc(CCOP(=O)(O)O)c2C)c(N)n1	nt	nt	-10%	-11%	nt	nt	nt	nt	nt	nt
COc1ccc(-c2cn(CCC(=O)O)c(C)n2)cc1	12%	1%	-17%	0%	11%	?	nt	nt	nt	nt
C(=C\c1ccccc1)/CN1CCN(C(c2ccnc3ccccc23)c2nnnn2C2CCCCC2)CC1 (stereo unspecified)	?	?	23µM*	18µM*	-1%	11µM*	18µM*	?	18µM*	46%
CCCCCCC[C@@H](C/C=C/CCC(=O)N(C)C/C(=C/Cl)C/C(=C\C(=O)N1CC(OC)=CC1=O)OC)OC	5.8µM*	9.2µM*	2.3µM*	1.8µM*	-70%	0.71µM*	0.73µM*	?	7.3µM*	-3%
CC(C)C[C@@H](CN1CCCC1CN1C(=S)NC[C@@H]1Cc1ccc(O)cc1)N1C[C@H](Cc2ccc(O)cc2)N(CCc2ccccc2)C1=S (stereo partly specified)	?	?	13µM*	7.3µM*	6.3µM*	5.6µM*	15µM*	?	8.2µM*	-3%
CCOc1ccc2ccccc2c1/C=N/NC(=O)c1cc(C)[nH]n1	-18%	-15%	-4%	9%	-6%	-2%	nt	nt	nt	nt
CC[C@]12c3[nH]c4ccc(Cl)cc4c3CCN1C(=O)[C@@H](CC(=O)NC/C=C(\C)CCC=C(C)C)C[C@@H]2C(=O)N1CCN(C(=O)C2CC2)CC1	?	21µM*	?	21µM*	-68%	10µM*	?	?	21µM*	66%
CCCc1c(C(=O)N/N=C(\CC)c2ccccc2)nnn1-c1nonc1N	0%	0%	-21%	-4%	12%	-17%	nt	nt	nt	nt
Cc1cccc(CCNC(=O)c2cccc3c2C(=O)N(C2CCCCC2)C3)c1	?	-24%	?	-4%	0%	13µM*	15µM*	-10%	?	3%
COc1ccc([C@H]2CC(=O)C=C(c3cccc(Br)c3)C2)cc1OC	-28%	-29%	?	13µM*	12%	4.5µM*	?	-28%	?	28%
O=C(c1ccc(F)cc1)N1CCN(c2ccc([N+](=O)[O-])c(N3CCOCC3)c2)CC1	4%	14%	?	?	0%	-1%	nt	nt	nt	nt
O=C(NCCCN1CCOCC1)c1cc2c(s1)-c1ccccc1OC2	-21%	-29%	-30%	-29%	-17%	-11%	nt	nt	nt	nt
CC(=O)Cc1nsc(NC(=O)c2ccc(-c3ccc(Cl)cc3Cl)o2)n1	0%	7%	-9%	?	-1%	5%	nt	nt	nt	nt
Cc1c(C(=O)N2CCN(Cc3ccc4c(c3)OCO4)CC2)sc2ncnc(N3CCN(c4ccccc4F)CC3)c12	?	18µM*	18µM*	8.2µM*	-35%	5µM*	?	-15%	-9%	10%
CC(C)Cc1nc(N2CCOCC2)c(C#N)c2c1COC(C)(C)C2	-3%	-4%	-14%	?	-13%	6%	nt	nt	nt	nt
CN1C(=O)c2ccccc2Sc2ccc(NC(=O)N3CCN(c4ccccc4F)CC3)cc21	nt	nt	?	?	-8%	2%	nt	nt	nt	nt
O=C(CO)c1c[nH]c2ccccc12	nt	nt	-2%	6%	-4%	-16%	nt	nt	nt	nt
CCCCn1nnnc1C(c1ccccc1OC(F)(F)F)N1CCN(C/C=C/c2ccccc2)CC1 (stereo unspecified)	?	?	?	?	-16%	13µM*	18µM*	-19%	?	21%
CCOc1ccc(-n2c(=O)c3ccccc3c3ccccc3c2=O)cc1	-11%	1%	3%	3%	33%	?	nt	nt	nt	nt
